Bioassay records from PubChem.
KCNQ2 pot: enhances the rat KCNQ2 potassium channel | O88943 | CHO-K1 KCNQ2, FluxOR thallium flux fluorescence; hits give high values | B-score at 10 µM | 310,000 compounds, 0.54% hits | AID 2239;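 active means fluorescence ratio B-score at least 3 SD of library B-scores, with initial fluorescence B-score within 3 of them, cut at about 5.3 in these data; same plate scores as AID 2156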;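 further: B-score of peak minus minimum over baseline fluorescence ratio after K+ and Tl+ stimulus; positive B-score means potentiation of KCNQ2 with more thallium influx and brighter signal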
KCNQ2 inh: blocks the rat KCNQ2 potassium channel | O88943 | CHO-K1 KCNQ2, FluxOR thallium flux, 20 min; hits give low values | B-score at 10 µM | 310,000 compounds, 1.1% hits;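 active means fluorescence ratio B-score at most minus 3 library SDs, with starting brightness B-score within 2 library SDs, cut at about -5.5 in these data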
Kir21 conf inh: confirmation of mouse Kir2.1 potassium channel inhibitors. shares compounds with KCNQ2 pot. Kir2.1-expressing cells, FluxOR thallium flux fluorescence; hits give low values. Tl flux remaining, % of negative control (hits give low values), % at 10 µM. 2,300 compounds, 41% hits. AID 2032;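 active means Primary-screen hit whose thallium flux fell at least 3 control SD below untreated wells in both duplicates, with normal baseline fluorescence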;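 further: 0% = blank wells without stimulus and 100% = stimulated no-compound controls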
HEK293 ctr: parental HEK293 activity in Kir2.1 inhibitor counter-screen. shares compounds with KCNQ2 pot. 2,300 compounds, 19% hits. FluxOR signal as % of negative control (100 = no effect), % at 10 µM. AID 2105. parental HEK293 cells, FluxOR thallium flux fluorescence; 0% = unstimulated blank wells;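 active means dye signal at least 3 control SD above or below untreated wells in both duplicates, raw fluorescence within 3, either direction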;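 further: percent is based on the flux ratio of peak minus minimum fluorescence over baseline F0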
CHO-K1 Tl ctr: counter-screen for KCNQ2 potentiators: effect in parental CHO-K1 cells; 1,200 compounds, 43% hits; activity increase over 3SD of controls, % at 10 µM; shares compounds with KCNQ2 pot; FluxOR thallium flux fluorescence; zero = vehicle mean+3SD, 100% = vehicle-minus-blank window;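 active means signal rise of at least 3 SD above the untreated control mean, in both duplicate wells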;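 further: counter screen of KCNQ2 potentiator hits so any rise reflects channel-independent effects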
KCNQ1 pot spec: tests whether KCNQ2 potentiators also act on human KCNQ1; shares compounds with KCNQ2 pot; activation over 3SD threshold, % at 10 µM; 1,200 compounds, 28% hits; CHO KCNQ1 stable, FluxOR thallium flux fluorescence; beyond 3SD, as % of vehicle-control signal;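 active means fluorescence ratio rise of at least 3 SD of vehicle wells above their mean, in both replicate wells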;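 further: 0% = vehicle mean plus 3 SD and 100% = vehicle minus unstimulated blank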
Target sequence (P51787 whole entry, looked up): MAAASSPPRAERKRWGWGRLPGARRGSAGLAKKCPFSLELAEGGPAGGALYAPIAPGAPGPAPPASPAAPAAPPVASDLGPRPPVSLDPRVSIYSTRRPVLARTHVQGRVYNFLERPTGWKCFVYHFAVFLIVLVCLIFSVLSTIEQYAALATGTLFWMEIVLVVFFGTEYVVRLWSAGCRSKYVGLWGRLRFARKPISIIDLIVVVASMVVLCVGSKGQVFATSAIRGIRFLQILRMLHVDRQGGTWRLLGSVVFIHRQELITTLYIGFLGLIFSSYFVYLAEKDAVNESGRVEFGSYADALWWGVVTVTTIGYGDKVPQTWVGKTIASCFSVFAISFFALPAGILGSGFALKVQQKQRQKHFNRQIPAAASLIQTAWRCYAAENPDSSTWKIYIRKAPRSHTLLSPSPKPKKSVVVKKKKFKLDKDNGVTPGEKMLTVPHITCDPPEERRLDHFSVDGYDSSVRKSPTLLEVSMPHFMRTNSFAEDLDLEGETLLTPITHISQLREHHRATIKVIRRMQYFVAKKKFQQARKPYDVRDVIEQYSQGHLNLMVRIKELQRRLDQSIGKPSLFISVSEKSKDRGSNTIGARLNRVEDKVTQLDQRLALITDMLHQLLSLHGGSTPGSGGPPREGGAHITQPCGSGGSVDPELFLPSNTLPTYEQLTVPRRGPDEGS
KCNQ2 pot conf: confirmation of rat KCNQ2 potassium channel potentiators; shares compounds with KCNQ2 pot; CHO-KCNQ2 cells, FluxOR thallium flux fluorescence; potentiation, less the hit threshold, % at 10 µM; 1,200 compounds, 68% hits; AID 2287;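 active means fluorescence ratio rising 3 SD or more over the vehicle control mean in both replicates, plus primary screen hit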;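 further: peak minus minimum thallium fluorescence divided by baseline after K/Tl stimulus; 0% = vehicle mean plus 3 SD and 100% = vehicle minus unstimulated blank difference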
Kir2-1 sel: mouse Kir2.1 off-target activity of KCNQ2 potentiators; shares compounds with KCNQ2 pot; HEK293 Kir2.1, FluxOR thallium flux fluorescence; activity over 3SD threshold, % at 10 µM; 1,200 compounds, 2% hits;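 active means fluorescence ratio rise of at least 3 SD above the vehicle-control mean, seen in both replicates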;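 further: 0% = vehicle mean plus 3 SD and 100% = vehicle minus no-stimulus blank window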
KCNQ2 W236L pot: KCNQ2 potentiators acting on retigabine-insensitive rat KCNQ2 W236L mutant | shares compounds with KCNQ2 pot | CHO KCNQ2-W236L, automated patch clamp current | current increase over 3SD of negative controls (%), hits give high values, % at 25 µM | 940 compounds, 10% hits | AID 2558;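 active means current increase at least 3 SD of the untreated controls above them in both duplicate recordings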
Starred values were filed as active, the others as inactive; i = inactive; · = no result given. This is a sample that favours compounds with a hit; in the whole collection about 1.6% have one here.

SMILES	KCNQ2 pot	KCNQ2 inh	Kir21 conf inh	HEK293 ctr	others
N#Cc1c(NCCN)nc(-c2ccccc2)c2c1CCCC2	·	i	45.5%*	i
O=C(NCCn1cc(SCc2ccc(F)cc2)c2ccccc21)c1c(F)cccc1F	0.27	i	·	·
CC(C)(C)CN1C(=O)C(=O)NC[C@@H]1CCCCN	1.15	i	·	·
Cc1c(CCOC(=O)c2ccccc2)sc[n+]1Cc1ccccc1	·	i	·	·
Cc1ccc(NC(=O)C2(S(=O)(=O)c3ccc(Cl)cc3)CC2)c(Br)c1	·	i	·	·
CSc1nc(C(C)C)ccc1CNC(=O)CC(C)c1ccccc1 (configuration not stated)	29.6*	i	i	i	CHO-K1 Tl ctr=-11.1;KCNQ1 pot spec=35.3*;KCNQ2 pot conf=111.6*;Kir2-1 sel=-26.9;KCNQ2 W236L pot=i
Cc1ccc2nc(SCC(=O)c3cc(C)n(C)c3C)[nH]c2c1	·	i	·	·
COc1ccc(CN(C)CC(O)COC(c2ccccc2)c2ccccc2)c(OC)c1OC (configuration not stated)	·	i	54.0%*	i
Cc1ccc(NC(=O)C(=O)NNC(=O)c2cccs2)cc1	10.2*	i	i	341.0%*	CHO-K1 Tl ctr=-8.1;KCNQ1 pot spec=-13.5;KCNQ2 pot conf=34.9*;Kir2-1 sel=-5.8;KCNQ2 W236L pot=i
O=C(NCc1ccc(F)cc1)C(c1ccccc1)c1ccccc1	·	i	·	·
OCCCCNCc1ccc(OCc2ccc(Cl)cc2Cl)cc1	·	i	33.0%*	i
CN(C)CCCN1c2ccccc2CCc2ccc(Cl)cc21	·	i	41.0%*	i
O=[N+]([O-])c1ccc(C2CCCC/C2=N/OCc2ccc(F)cc2)c([N+](=O)[O-])c1 (configuration not stated)	·	i	·	·
Oc1c(Br)cc(Br)cc1C=Nc1cccnc1	8.43*	i	i	i	CHO-K1 Tl ctr=-10.0;KCNQ1 pot spec=-14.5;KCNQ2 pot conf=17.2*;Kir2-1 sel=-39.5;KCNQ2 W236L pot=i
NS(=O)(=O)c1ccc(N2C(=O)C(=O)/C(=C(/O)c3ccccc3)C2c2ccc(Cl)cc2)cc1 (configuration not stated)	0.3	i	·	·
CCc1ccc(C(C(=O)NC2CCCCC2)N(C(=O)c2csnn2)C2CC2)cc1 (configuration not stated)	·	i	·	·
CS(=O)(=O)N(CC(=O)Nc1ccc(F)cc1F)C1CCCCC1	0.06	i	·	·
CC(C)NCC(O)Cn1c2c(c3ccccc31)CCc1c-2cnn1-c1ccccc1 (configuration not stated)	·	i	54.0%*	i
CCOC(=O)NC(=O)c1cn(Nc2ccccc2C(F)(F)F)c(=O)[nH]c1=O	·	i	·	·
COc1cccc(OCC(O)CN2CCN(c3ccccn3)CC2)c1 (configuration not stated)	0.33	i	·	·
CSc1ccc(CCNC(=O)CN2C(=O)c3cccnc3Oc3ccc(C)cc32)cc1	0.79	i	·	·
CCOC(=O)C1CCCN(C(=O)c2cc(S(=O)(=O)N3CCCCC3)c[nH]2)C1 (configuration not stated)	·	i	·	·
Oc1ccccc1N=Nc1ccccc1O	7.9*	i	i	i	CHO-K1 Tl ctr=-11.3;KCNQ1 pot spec=-9.8;KCNQ2 pot conf=-22.8;Kir2-1 sel=-32.1
CC(=O)Nc1ccc(N(C(=O)c2ccccn2)C(C(=O)NC2CCCCC2)c2ccc(F)cc2)cc1 (configuration not stated)	·	i	·	·
O=C(Nc1ccc(F)cc1)c1cnc(-c2ccccc2)nc1-c1ccccc1	·	i	·	·
SMILES	KCNQ2 pot	KCNQ2 inh	Kir21 conf inh	HEK293 ctr	others
CCC(CC)c1nnc(NC(=O)C2CC(=O)N(C3CCCC3)C2)s1 (configuration not stated)	·	i	·	·
CSc1ccc(S(=O)(=O)NC(C)c2ccccc2)cc1 (configuration not stated)	1.16	i	42.5%*	i
CCCCCn1c2c(c(=N)c3ccccc31)CCC2	0.75	i	·	·
COc1cccc(C(=O)NNC2=C(C(=O)C(F)(F)F)CCC2)c1	6.38*	i	i	i	CHO-K1 Tl ctr=3.0*;KCNQ1 pot spec=-6.7;KCNQ2 pot conf=20.6*;Kir2-1 sel=-27.9;KCNQ2 W236L pot=i
C/C(=C/CCC(C)C1CCC2(C)C3CCC4C(C)(C)C(=O)CCC4(C)C3=CCC12C)C(=O)O (configuration not stated)	1.57	i	·	·
Cc1ccc(CC(=O)NCC2CCCCC2)cc1	7.49*	i	i	i	CHO-K1 Tl ctr=46.8*;KCNQ1 pot spec=-25.9;KCNQ2 pot conf=-10.8;Kir2-1 sel=-23.1
NC(=O)c1ccc(NC(=O)COC(=O)/C=C/c2ccc3c(c2)OCO3)cc1	·	i	·	·
O=C(c1ccncc1)N1N=C(C2CC2)CC1(O)C(F)(F)F (configuration not stated)	6.54*	i	i	i	CHO-K1 Tl ctr=56.2*;KCNQ1 pot spec=-8.9;KCNQ2 pot conf=-20.8;Kir2-1 sel=-42.8
Cc1csc(=O)n1CCC(=O)OCC(=O)Nc1cccc(C#N)c1	·	i	·	·
O=C(NC(=S)N1CCc2ccccc21)C1CCC1	0.25	i	·	·
CCOc1ccc2oc(C(=O)NC3CCN(Cc4ccccc4)CC3)c(C)c2c1	0.55	i	·	·
CC(O)CNCCCOc1cccc(Oc2ccccc2)c1 (configuration not stated)	2.39	i	14.5%*	i
CCCN1C(=S)c2ccccc2C1c1ccccc1 (configuration not stated)	·	i	·	·
C=CCN1C(=O)c2ccc(C(=O)OCC(=O)Nc3ccc(S(N)(=O)=O)cc3)cc2C1=O	0.11	i	·	·
COc1ccc(C2CCCN2CC(O)COc2ccccc2C(C)C)cc1 (configuration not stated)	-6.6	-6.6*	29.5%*	i
Cc1ccc(-n2c(=S)[nH]c3sc4c(c3c2=O)CCc2ccccc2-4)cc1	·	i	·	·
COc1ccccc1CNC(=O)C(=O)NCC1OCCCN1S(=O)(=O)c1ccc(F)cc1C (configuration not stated)	·	i	·	·
Cc1ccc(NC(=S)NNc2ccc(C(=O)O)cc2[N+](=O)[O-])cc1C	·	i	·	·
Cc1ccc(NC(=S)NC(=O)c2sc3ccccc3c2Cl)c(C(=O)O)c1	13.7*	i	i	i	CHO-K1 Tl ctr=2.0*;KCNQ1 pot spec=-14.9;KCNQ2 pot conf=28.7*;Kir2-1 sel=-20.1;KCNQ2 W236L pot=i
Cc1noc(C)c1CSCC(=O)N1CCN(c2ccc(F)cc2)CC1	·	i	·	·
Cc1nnc(SC/C=C/c2ccccc2)n(N)c1=O	1.5	i	·	·
OCCNCc1cccc(OCc2ccc(Cl)cc2)c1	0.57	i	i	i
Cc1ccc(N(O)C(=O)NCCCCNC(=O)N(O)c2ccc(C)cc2)cc1	·	i	·	·
Cc1c(N2C(=O)/C(=C\c3ccccc3O)SC2=S)c(=O)n(-c2ccccc2)n1C	17.8*	i	i	343.0%*	CHO-K1 Tl ctr=114.2*;KCNQ1 pot spec=-12.9;KCNQ2 pot conf=40.4*;Kir2-1 sel=-7.5;KCNQ2 W236L pot=i
